Compound activity: PubChem BioAssay, several laboratories
This excerpt belongs to a sample that is enriched for hits.
GIRK2 activator = Activators of human GIRK2-containing channels; P48051; HEK293 GIRK2/NPY4 cells, thallium flux fluorescence; activation (% efficacy), % for hits at 75 µM; 34,000 tested, under 10 active; AID 1259324;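 active = primary screen hit, no activity in plain HEK293 cells, and in GIRK2-only cells above 5% efficacy rising with concentration; inactive = the rest, including fluorescent compounds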;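 also: efficacy is normalized control-subtracted fluorescence 15 s after thallium addition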
Target sequence (P48051 whole entry, looked up): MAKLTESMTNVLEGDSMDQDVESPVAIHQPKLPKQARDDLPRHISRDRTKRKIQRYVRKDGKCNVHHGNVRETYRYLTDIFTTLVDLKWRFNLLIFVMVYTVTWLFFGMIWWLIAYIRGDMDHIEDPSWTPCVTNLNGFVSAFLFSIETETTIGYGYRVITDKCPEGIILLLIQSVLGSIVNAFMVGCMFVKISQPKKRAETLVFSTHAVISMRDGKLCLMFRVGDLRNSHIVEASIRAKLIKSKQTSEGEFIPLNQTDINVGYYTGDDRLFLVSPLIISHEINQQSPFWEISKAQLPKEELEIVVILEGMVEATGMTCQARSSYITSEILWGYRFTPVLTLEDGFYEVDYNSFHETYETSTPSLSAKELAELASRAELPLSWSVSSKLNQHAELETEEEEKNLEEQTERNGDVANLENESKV
AMPAR-TARP mod = GluA2-stargazin AMPA receptor complex modulation. calls only at 30 µM. AID 1259245. hit rate 3.5% among 40,000. O88602+P19491. HEK293 GluA2+stargazin, membrane potential dye (FDSS), glutamate EC50; hits were called plate by plate, in both directions;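 active = any of four per-well response measures lying three or more SD from its plate-wide compound average, in either direction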
An asterisk follows results filed as active; i = inactive; x = no result given; + = active, no number.

SMILES | GIRK2 activator | AMPAR-TARP mod
CC12CCC(C(=O)Nc3ccccc3N3CCOCC3)(CC1=O)C2(C)C (configuration not stated) | i | i
NC(=O)CSc1nc(-c2ccccc2)c(NC(=O)c2ccccc2)s1 | i | i
O=C(NCC1(c2ccccc2)CCOCC1)c1ccccc1C(F)(F)F | i | i
CC1CCN(CC(O)COCCOc2ccc(Cl)cc2)CC1 (configuration not stated) | x | +
CCCc1nnc(NC(=O)Cn2c3c(c(=O)n(C4CCCCC4)c2=O)CCC3)s1 | i | i
CC(C)(C)OC(=O)N1CCC(Cn2c(C(F)(F)F)nc3ccccc32)CC1 | i | +
COc1cccc(C(CNC(=O)C2CCCCC2)N2CCOCC2)c1 (configuration not stated) | x | +
O=C(C1COCC(=O)N1Cc1ccccc1)N1CCN(c2ccc(F)cc2)CC1 (configuration not stated) | i | i
O=C(NCc1ccco1)c1cc2cc(Cl)cc(Cl)c2oc1=O | i | i
O=C(Nc1cccc(N2CCCCC2=O)c1)c1cccc2ccccc12 | i | i
COc1ccc(N2CCn3c2nc2c3c(=O)n(Cc3ccccc3C)c(=O)n2C)cc1 | x | i
O=C(NCCC1=CCCCC1)C1CCN(C(=O)Nc2cccs2)CC1 | i | i
